eIF4H inh – inhibitors of RNA binding by human eIF4H; Q15056; eIF4H fluorescence polarization binding assay; inhibition, % at 35 µM; actives 0.94% (n = 290,000);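 also: calls also rest on retests at 20 µM and on dose response follow-up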
APOBEC3A inh – blocks human APOBEC3A ssDNA deamination. actives 0.41% (n = 330,000). P31941. inhibition, % at 20 µM. recombinant A3A, FAM/TAMRA ssDNA deamination fluorescence;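 active = at least 40% inhibition at 20 µM here, with at most 30% in a related deaminase screen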;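 also: plate controls were A3A with DMSO for no effect and wells lacking A3A enzyme for full effect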
PHOSPHO1 inh – inhibitors of human PHOSPHO1 phosphatase | Q8TCT1 | recombinant PHOSPHO1, absorbance phosphatase assay | inhibition, % at 13.3 µM | actives 1.1% (n = 290,000) | AID 1565; in the data active = inhibition above about 60%
Target sequence (Q8TCT1 whole entry, looked up): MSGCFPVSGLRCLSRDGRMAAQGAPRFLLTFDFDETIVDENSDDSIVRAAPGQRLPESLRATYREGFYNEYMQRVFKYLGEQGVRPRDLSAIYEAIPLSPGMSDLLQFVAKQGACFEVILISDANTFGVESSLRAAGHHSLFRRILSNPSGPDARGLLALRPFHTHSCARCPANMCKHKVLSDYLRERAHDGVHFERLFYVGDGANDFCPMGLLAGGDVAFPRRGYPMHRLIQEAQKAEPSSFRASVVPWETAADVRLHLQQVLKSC
APOBEC3G inh – inhibitors of human APOBEC3G DNA deaminase; Q9HC16; recombinant A3G, ssDNA deamination FAM/TAMRA fluorescence; inhibition, % at 20 µM; actives 0.28% (n = 330,000);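 active = inhibition of at least 40% at 20 µM, with no more than 30% in the related APOBEC3A deaminase screen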;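 also: plate controls were DMSO wells with A3G for no effect and wells lacking A3G enzyme for full effect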
MLLE-PAM2 inh – blocks PAM2 peptide binding to the PABP1 MLLE domain. P11940. GST-MLLE / FITC-PAM2 fluorescence polarization. inhibition, % at 20 µM. actives 0.36% (n = 360,000); in the data active = inhibition above about 35%, passing the limit was not always enough;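 also: plate controls were DMSO wells with GST-MLLE for no effect and wells lacking GST-MLLE protein for full effect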
PABP polyA inh – blocks human PABP binding to poly(A) RNA. P11940. fluorescence polarization. calls only at 35 µM. actives 1% (n = 290,000). AID 2014;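 also: calls also rest on retests at 20 µM and on dose response follow-up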
APOBEC3A confirm – confirmation of human APOBEC3A DNA deaminase inhibitors | recombinant A3A, ssDNA deaminase UDG fluorescence assay | inhibition, % at 20 µM | actives 63% (n = 1,400) | shares compounds with APOBEC3A inh;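 active = inhibition reaching a set limit, 80% of the first screen's cutoff, at 20 µM in any replicate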;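 also: plate controls were DMSO wells with A3A for no effect and wells lacking A3A enzyme for full effect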
UDG ctr A3A – UDG inhibition in APOBEC3A counter-screen; shares compounds with APOBEC3A inh; UDG counterscreen, FAM/TAMRA uracil oligo fluorescence; inhibition, % at 20 µM; AID 504714; 1,000 tested, under 10 active
Active calls of the source: *. The list is not random: actives were taken first. Their share in the collection is about 2.6%. Unless noted, no rule for the calls is given here.

CCN1/C(=C/c2ccc3cc(C)ccc3[n+]2CC)Sc2cc(C)c(C)cc21 was read as eIF4H inh -33, APOBEC3A inh 57*, PHOSPHO1 inh 1, APOBEC3G inh 19, MLLE-PAM2 inh -161, PABP polyA inh inactive and APOBEC3A confirm 80*.
Screening O=C(COC(=O)C1CC1)NCc1ccccc1 returned APOBEC3A inh 2, APOBEC3G inh 3 and MLLE-PAM2 inh 0.
Screening CC1(CC(=O)N/N=C/c2ccc(-c3ccc(C(=O)O)cc3)o2)OCCO1 returned eIF4H inh 8, APOBEC3A inh -3, PHOSPHO1 inh 18, APOBEC3G inh -4, MLLE-PAM2 inh -2 and PABP polyA inh inactive.
`COC(=O)CSC1=C(C#N)C(c2ccc(C)cc2)C2=C(CCCC2=O)N1` (stereo not given) gave eIF4H inh 6, APOBEC3A inh 0, PHOSPHO1 inh 18, APOBEC3G inh -4, MLLE-PAM2 inh -27 and PABP polyA inh inactive.
`Nc1cc(N)nc(SCC(=O)Nc2ccc(Br)cc2Cl)n1` gave eIF4H inh 3, APOBEC3A inh 58*, PHOSPHO1 inh 57, APOBEC3G inh 17, MLLE-PAM2 inh -127, PABP polyA inh inactive, APOBEC3A confirm 56* and UDG ctr A3A -2.
`CCN1CCN(c2ccc(S(=O)(=O)N3CCCCC3)cc2NC(=O)c2ccc(OC(F)F)cc2)CC1` gave APOBEC3A inh 47*, APOBEC3G inh 5, MLLE-PAM2 inh -90, APOBEC3A confirm 54* and UDG ctr A3A 2.
C[N+]1=C2CCCCCN2C(O)(c2ccccc2)C1 (stereo not given) was read as APOBEC3A inh 69*, PHOSPHO1 inh 86*, APOBEC3G inh 19, MLLE-PAM2 inh -126, APOBEC3A confirm 72* and UDG ctr A3A 0.
For O=C(/C=C/c1ccco1)N1CCN(S(=O)(=O)c2cccc([N+](=O)[O-])c2)CC1 the results were APOBEC3A inh 65*, APOBEC3G inh 23, MLLE-PAM2 inh -78, APOBEC3A confirm 62* and UDG ctr A3A 4.
For O=C(COc1ccc2ccc(=O)oc2c1)NCCCn1ccnc1 the results were eIF4H inh -17, APOBEC3A inh -5, PHOSPHO1 inh 18, APOBEC3G inh -7, MLLE-PAM2 inh -6 and PABP polyA inh inactive.
`CC(C)C(NC(=O)COc1ccc2ccccc2c1)C(=O)N/N=C/C=C/c1ccccc1` (stereo not given) gave eIF4H inh -2, APOBEC3A inh 41*, PHOSPHO1 inh 93*, APOBEC3G inh 16, MLLE-PAM2 inh -98, PABP polyA inh inactive, APOBEC3A confirm 63* and UDG ctr A3A 3.
Screening COc1cc(/C=C2/NC(=O)N(Cc3ccccc3F)C2=O)cc(OC)c1OC returned eIF4H inh -6, APOBEC3A inh -7, PHOSPHO1 inh -5, APOBEC3G inh -9, MLLE-PAM2 inh 4 and PABP polyA inh inactive.
COc1ccc(S(=O)(=O)Nc2cc(Sc3ncn[nH]3)c(O)cc2C)cc1 was read as APOBEC3A inh -2, APOBEC3G inh -4 and MLLE-PAM2 inh 7.
For Cc1ccc2c(c1)C1CN(C)CCC1N2CC(=O)N(C)c1ccccc1 (stereo not given) the results were eIF4H inh -2, APOBEC3A inh 51*, PHOSPHO1 inh 83*, APOBEC3G inh 19, MLLE-PAM2 inh -108, PABP polyA inh inactive, APOBEC3A confirm 50* and UDG ctr A3A -2.
Screening CCCC1(CCC)NC(=O)N(CC(=O)N2CCc3ccccc32)C1=O returned APOBEC3A inh 0, APOBEC3G inh -1 and MLLE-PAM2 inh -1.
Screening C[N+]1(C2CCC3CCC2C3O)CCCC1 (stereo not given) returned eIF4H inh 0, APOBEC3A inh 41*, PHOSPHO1 inh -10, APOBEC3G inh 26, MLLE-PAM2 inh -95, PABP polyA inh inactive, APOBEC3A confirm 67* and UDG ctr A3A 6.
Screening Cc1cc(C(=O)N2CCC2(C)C(=O)O)c(C)o1 (stereo not given) returned MLLE-PAM2 inh -5.
Screening O=C(O)COc1ccccc1/C=N/NC(=O)C(O)c1ccccc1 (stereo not given) returned eIF4H inh -1, APOBEC3A inh -5, PHOSPHO1 inh 29, APOBEC3G inh -4, MLLE-PAM2 inh 4 and PABP polyA inh inactive.
`CCc1c(O)nc(SCC(=O)Nc2ccccc2)n(-c2ccccc2C)c1=O` gave MLLE-PAM2 inh 35.
COc1cc(NC(=O)c2cc(S(=O)(=O)N3CCCCC3)ccc2N2CCOCC2)cc(OC)c1 was read as APOBEC3A inh 0, APOBEC3G inh -7 and MLLE-PAM2 inh -13.
Screening O=C(CSc1nncs1)NC(=O)NCc1ccco1 returned eIF4H inh 22, APOBEC3A inh 0, PHOSPHO1 inh 25, APOBEC3G inh -19, MLLE-PAM2 inh 4 and PABP polyA inh inactive.
CCOc1ccc(-n2c(N)c(C(=O)N3CCN(C)CC3)sc2=S)cc1 was read as eIF4H inh 1, APOBEC3A inh -3, PHOSPHO1 inh 11, APOBEC3G inh -2, MLLE-PAM2 inh 8 and PABP polyA inh inactive.
For O=c1cccc2n1Cc1cc3ccccc3nc1-2 the results were eIF4H inh 7, APOBEC3A inh 49*, PHOSPHO1 inh 1, APOBEC3G inh 2, MLLE-PAM2 inh -96, PABP polyA inh inactive and APOBEC3A confirm 26.
For CCOC(=O)c1ccc2c(c1)n(CCO)c(C)[n+]2CC the results were APOBEC3A inh 43*, PHOSPHO1 inh 90*, APOBEC3G inh 21, MLLE-PAM2 inh -123, APOBEC3A confirm 82* and UDG ctr A3A 7.
COC(=O)C1=C(C)N(CC2CC2)C(=NCCN2CCOCC2)N[C@H]1c1ccccc1 was read as eIF4H inh -6, APOBEC3A inh 71*, PHOSPHO1 inh -19, APOBEC3G inh 22, MLLE-PAM2 inh -120, PABP polyA inh inactive, APOBEC3A confirm 68* and UDG ctr A3A 1.
NS(=O)(=O)c1ccc(CCNC(=O)CCS(=O)(=O)c2ccc(Br)cc2)cc1 was read as eIF4H inh 90*, APOBEC3A inh 46*, PHOSPHO1 inh 15, APOBEC3G inh 24, MLLE-PAM2 inh 3, PABP polyA inh inactive and APOBEC3A confirm 40*.
`CCc1ccccc1NC(=O)c1cc2ncc(Br)cn2n1` gave eIF4H inh 50, APOBEC3A inh 41*, PHOSPHO1 inh 17, APOBEC3G inh -1, MLLE-PAM2 inh 2, PABP polyA inh inactive, APOBEC3A confirm 8 and UDG ctr A3A -2.
Cc1cc(C)c2c(=O)n(CC(=O)Nc3ccc(Br)c(C)c3)sc2n1 was read as eIF4H inh -1, PHOSPHO1 inh -138, MLLE-PAM2 inh 0 and PABP polyA inh inactive.

From PubChem
